The whole screen tested about 200,000 compounds, of which about 700 (0.35%) were called active. The sample holds actives, similar compounds and a random draw of the others, so the mix is not that of the screen.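 Rule for the calls: active = inhibition above a set limit, the mean inhibition across all tested compounds plus 3 SD (cut at about 34% in these data); inactive = the rest.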
Assay: STAT1 signaling inhibitors, primary screen, cell-based, HTS, luciferase reporter (AID 920);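 note: 0% = IFN-gamma with DMSO and 100% = IFN-gamma with 300 µM nifuroxazide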
Conditions: NIH 3T3 STAT1-luciferase reporter, IFN-gamma, luminescence; at 5.5 µM; stronger effect = higher value

inhibition, active:
O=c1oc2ccccc2cc1-c1cn(-c2ccccc2)c(=S)[nH]1 76.9%
Cn1c(-c2ccco2)nc2cc3ccccc3cc21 36.6%
CCOC(=O)C(=CNc1cccc(C)n1)C(=O)OCC 43.5%
O=C(CC(O)(C(F)(F)F)C(F)(F)F)Nc1ccc(Cl)c(Cl)c1 48.3%
Cn1c(=O)n(C)c2cc(C(=O)Nc3ccc4c(c3)OCO4)ccc21 35.6%
Cc1ccsc1C(=O)OCC(=O)c1cc(C)n(CC2CCCO2)c1C (centres undefined) 77.5%
O=C(O)c1cccc(NC(=S)N/N=C/c2c[nH]c3ccccc23)c1 58%
COc1cc(SC)ccc1C(=O)Nc1nc(C)cs1 93.3%
CC(C)(C)c1ccc(Oc2ccc(N)cc2)cc1 64.1%
c1c2c(cc3sc(N4CCCCC4)nc13)OCCO2 47.8%
CC[C@H]1CN2CCc3cc(OC)c(OC)cc3[C@@H]2C[C@@H]1C[C@H]1NCCc2cc(OC)c(OC)cc21 71.5%
COc1ccc(C(=O)Nc2ccccc2C(=O)N/N=C/c2ccccc2OC)cc1 58.5%
CN(Cc1cccnc1)C(=O)c1cc(COc2ccc3ncccc3c2)on1 34.3%
CCc1cc2c(N3CCN(c4nnc(CC)s4)CC3)ncnc2s1 51.2%
Cc1ccc(-c2cn3cc(C)ccc3n2)cc1 94.3%

inhibition, inactive:
Cn1cccc1-c1nc2ccccc2n1C -1.19%
Nc1ncc(-c2cc3ccccc3oc2=O)s1 -72.7%
O=C(C1=C[C@H](c2coc3ccccc3c2=O)C[C@H](OCc2ccc(CO)cc2)O1)N1CCN(Cc2ccccc2)CC1 7.51%
C=CCN1C(=O)C(Cc2ccc(OCC)cc2)SC1=Nc1ccc(C(=O)O)cc1 (centres undefined) 11.1%
O=C(c1ccc(S(=O)(=O)c2ccccc2)cc1)N1CCCCCC1 14.2%
Nc1ccc(Oc2ccc(Cl)cc2)cc1 -14.9%
COc1ccc(CCC(=O)OCC(=O)Nc2ccc(C)c(S(=O)(=O)N(C)C)c2)cc1 1.53%
S=C(Nc1ccc(Br)cc1Cl)N1CCC2(CC1)OCCO2 -18.2%
Cc1ccc2[nH]cc(CCNC(=O)c3ccc([N+](=O)[O-])cc3)c2c1 -1.14%
CCOc1ccc(NC(=O)CSc2ncnc3c2sc2ccccc23)cc1 1.83%
O=C(O)CCC(=O)Nc1nc2ccc([N+](=O)[O-])cc2s1 -0.97%
COc1ccc(C2=NN(C(=O)CCC(=O)O)C(c3cccs3)C2)cc1OC (centres undefined) 3.75%
Brc1ccc(-c2csc(N/N=C/c3ccc4c(c3)OCO4)n2)cc1 -12.1%
COc1ccc2nc(Nc3nc4cc5c(cc4s3)OCCO5)sc2c1 -15.9%
COc1ccc(C2c3c(C)nn(-c4ccccc4)c3NC(=O)N2c2ccccc2)cc1 (centres undefined) -3.45%
CCN(C(=O)c1ccc(Br)cc1)c1ccccc1 12.3%
C/C(=N/OC(=O)c1cccc(C(F)(F)F)c1)c1cnccn1 -6.55%
CCOC(=O)C1(CCOc2ccccc2)CCN(C(=O)c2cncs2)CC1 -0.02%
C=CCN(C(=O)c1cc(C)cc(C)c1)C1(C(=O)Nc2ccccc2)CCN(C(C)C)CC1 -4.59%
Cn1c(NC(=O)c2ccc3c(c2)OCO3)cc(=O)n(C)c1=O 0.99%
O=C(O)c1ccc(N/N=C/c2cn(-c3ccccc3)nc2-c2cccs2)cc1 -5.55%
Cc1cc(C)n(CCNC(=O)CC2C(=O)NCCN2Cc2ccc(C)o2)n1 (centres undefined) 4.76%
Cc1cc(C2=NNC(=Nc3ccc(S(=O)(=O)N4CCOCC4)cc3)SC2)c(C)n1CC1CCCO1 (centres undefined) -1.28%
C=CCn1c(CCc2ccc(OC(C)C)cc2)n[nH]c1=S -6.91%
CCC1CCCCN1CCCNC(=O)c1cc2c(Cl)nc3ccccc3c2s1 (centres undefined) -24.2%
Cc1ccc(NC(=S)N2CCN(c3ncccn3)CC2)cc1C 0.8%
COc1cc2c(cc1O)[C@H](Cc1ccc(Oc3cc(C[C@@H]4NCCc5cc(OC)c(O)cc54)ccc3O)cc1)NCC2 5.62%
O=C(CCN1CCN(c2ccccc2)CC1)NNC(=S)Nc1ccccc1 12.2%
O=C1C2C3C=CC(C4CC34)C2C(=O)N1c1nccs1 (centres undefined) 3.92%
CCOC(=O)C1CCN(c2ncnc3c2oc2ccc(Br)cc23)CC1 -3.28%
Cc1ccc(CN2C(=O)N/C(=C/c3cc(C)n(-c4ccccn4)c3C)C2=O)cc1 -13.2%
CSc1ccc(CN(C)CC(=O)NCc2ccc(F)cc2)cc1 -7.18%
Cc1ccc(C(C[N+](=O)[O-])c2c(C)cc3ccccn23)cc1 (centres undefined) 10.7%
CCOc1c(Cl)cc(/C=N/O)cc1OC 5.54%
Cc1ccc(Oc2ccc(N)cc2)cc1 -19.6%
O=C(CSc1nc2ccc([N+](=O)[O-])cc2[nH]1)c1ccc(Cl)cc1 -9.84%
CCOC(=O)C1C(c2ccc(Cl)cc2)NC(=S)NC1(O)C(F)(F)F (centres undefined) 10.5%
CCCNC(=O)c1c(N)n(-c2ccc(S(N)(=O)=O)cc2)c2nc3ccccc3nc12 -1.16%
Cc1noc(C)c1COc1cccc(C(=O)Nc2cccnc2)c1 2.53%
Cc1cc(O)c(NC(=O)c2ccc(C)c([N+](=O)[O-])c2)cc1C -3.86%
Cc1nc2ccc(NC(=S)N3CCC(C)CC3)cc2nc1C -19.9%
CCc1[nH]nc(C(=O)N2CCCC(CNS(=O)(=O)c3cccs3)C2)c1C (centres undefined) 0.5%
COc1ccc([C@H]2[C@H](C(C)=O)N3N=Cc4ccccc4C3C23C(=O)OC(C)(C)OC3=O)cc1 (some centres undefined) -13.7%
O=C(C1CCN(C2CCN(Cc3ccc4cc(F)ccc4n3)CC2)CC1)N1CCCC1 2.2%
Cc1cc(N2CCN(Cc3ccc4c(c3)OCO4)CC2)n2ncnc2n1 6.31%
Cc1ccsc1C(=O)OCC(=O)c1cc2ccccc2o1 -6.53%
CCNC(=O)COc1cc(C)c(Br)c(C)c1 -0.94%
O=C(CSCc1ccccc1)N1CCc2ccccc21 -41.3%
Clc1cccc(-c2nc(NCC3CCCO3)c3ccccc3n2)c1 (centres undefined) -0.29%
CCCOC1CCCN(Cc2cn(C)nc2-c2ccccc2F)C1 (centres undefined) -4.18%
C#CCOCCOCCOCCNc1nc(N2CCN(C(=O)[C@H](C(C)C)n3cc(CCO)nn3)CC2)nc(N2CCN(C(=O)[C@H]([C@@H](C)CC)n3cc(CCCN=C(N)N)nn3)CC2)n1 -0.51%
Cc1ccc(C)c(-n2nnnc2SCC(=O)c2c(N)n(C)c(=O)n(C)c2=O)c1 -0.37%
CCc1nnc(NC(=O)CCCSc2nc3ccccc3[nH]2)s1 20.4%
Cc1cc(C)nc(Nc2ncn[nH]2)n1 -2.94%
Cc1cc(Cl)ccc1OCCCC(=O)NCc1ccncc1 -1.56%
C/C(=N/NC(=O)C1COc2ccccc2O1)c1ccco1 (centres undefined) -4.92%
COc1ccc(N2C(=O)CC(SC(C)C)C2=O)cc1 (centres undefined) 2.11%
c1ccc(C2CNCc3c2ccc2ccccc32)cc1 (centres undefined) 14.8%
COc1ccc(-c2noc(-c3cccc(OC)c3OC)n2)cc1OC -49.2%
CC(=O)c1c(C)[nH]c(C(=O)OCC(=O)Nc2sc3c(c2C#N)CCCC3)c1C -6.37%
Cc1nn(C)cc1C(=O)Nc1ccccc1Br -7.01%
COCCn1c(C)cc(C2=NNC(=Nc3ccc(F)cc3)SC2)c1C -36.4%
COc1ccc(OCc2cccc(C(=O)N3CCCC3)c2)cc1 17.5%
CC(=O)NC(Cc1ccc(F)c(F)c1)C(=O)NC1CCN(c2nnnn2-c2ccccc2)CC1 (centres undefined) 5.49%
CN(C)S(=O)(=O)c1cccc(NC(=S)N/N=C/C(=O)c2ccccc2)c1 -1.89%
Cn1cc([N+](=O)[O-])c(C(=O)Nc2cnn(Cc3ccc(F)cc3)c2)n1 20.5%
CCn1c(/C=N/NC(=O)c2ccc(OC)cc2)nc2ccccc21 1.5%
CCNc1ccc(C(=O)OCC(=O)N2c3ccccc3NC(=O)C2(C)C)cc1[N+](=O)[O-] 4.43%
Cc1cccc(C(=O)Nc2ccc3c(c2)C(=O)N(CC(C)C)C3=O)c1 -24.8%
CCCN1C(=O)C(Cc2nc3ccccc3c(=O)n2-c2ccccc2)c2cc(C)ccc21 (centres undefined) 6.11%
COc1ccccc1C(=O)NNC(=O)c1ccc(NC(=O)c2ccccc2)cc1 3.37%
Cc1nc2ccccc2c(C)c1C(=O)c1ccc(F)cc1 15.9%
CC(=O)N1N=C(c2ccccc2)OC1c1cccnc1 (centres undefined) -12.4%
Cn1c(N)c(C(=O)COC(=O)/C=C/c2ccc(OC(F)F)cc2)c(=O)n(C)c1=O 5.58%
CCCCCC(=O)Nc1ccc2oc(-c3ccncc3)nc2c1 -3.9%
COc1ccccc1CNC(=O)c1ccc(SC)cc1OC -9.83%
CC1CC(C)CN(C(=O)CSc2ccsc2[N+](=O)[O-])C1 (centres undefined) 1.9%
COc1ccc(C2CC(c3cccs3)=NN2C(=O)CSc2nncs2)cc1OC (centres undefined) 17%
COc1cc(C)c(Cl)cc1S(=O)(=O)n1ccnc1 7.39%
